Laboratory results: publication PMC7862700, “An all-to-all approach to the identification of sequence-specific readers for epigenetic DNA modifications on cytosine”

Key:
Assay in all cases: DAPPL (digital affinity profiling via proximity ligation, sequencing); 10 mM Tris-HCl pH 7.5, 50 mM NaCl, 1 mM DTT, 4% glycerol, room temperature, 30 min; GST-TFs on glutathione beads, 16-mer random dsDNA library, 0.1% formaldehyde crosslink after washing; high values mean tight binding
Conditions in all cases: protein: recombinant; tags: N-terminal GST; dsDNA, one strand shown
FEV = target: T1, FEV (Homo sapiens, UniProt Q99581 1-238)
T1 sequence: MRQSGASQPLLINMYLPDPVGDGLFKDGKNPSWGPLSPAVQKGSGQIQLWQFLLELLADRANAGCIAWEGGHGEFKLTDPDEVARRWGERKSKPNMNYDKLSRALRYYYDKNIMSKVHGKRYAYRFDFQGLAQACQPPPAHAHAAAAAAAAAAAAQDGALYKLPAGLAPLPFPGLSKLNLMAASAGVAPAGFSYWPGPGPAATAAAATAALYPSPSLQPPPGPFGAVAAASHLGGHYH
Method in brief: (§1)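 After expression in yeast as GST fusions, human transcription factors were bound to glutathione beads, DNA-barcoded and mixed with a tag-only sample. The pools were incubated with 200 nmole of a 16-mer random double-stranded DNA library in Tris/NaCl/DTT/glycerol buffer (30 min, room temperature), washed and crosslinked with 0.1% formaldehyde. Proximity ligation with BsaI/T4 ligase ran for 1 h at 37 °C, before PCR amplification and sequencing on an Illumina NextSeq500. Binding signal is a hexamer's read frequency for a factor divided by its frequency for the tag-only sample.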

ETV5 = ETV5 (Homo sapiens, UniProt P41161 1-510)
Chain of ETV5 (P41161 whole entry): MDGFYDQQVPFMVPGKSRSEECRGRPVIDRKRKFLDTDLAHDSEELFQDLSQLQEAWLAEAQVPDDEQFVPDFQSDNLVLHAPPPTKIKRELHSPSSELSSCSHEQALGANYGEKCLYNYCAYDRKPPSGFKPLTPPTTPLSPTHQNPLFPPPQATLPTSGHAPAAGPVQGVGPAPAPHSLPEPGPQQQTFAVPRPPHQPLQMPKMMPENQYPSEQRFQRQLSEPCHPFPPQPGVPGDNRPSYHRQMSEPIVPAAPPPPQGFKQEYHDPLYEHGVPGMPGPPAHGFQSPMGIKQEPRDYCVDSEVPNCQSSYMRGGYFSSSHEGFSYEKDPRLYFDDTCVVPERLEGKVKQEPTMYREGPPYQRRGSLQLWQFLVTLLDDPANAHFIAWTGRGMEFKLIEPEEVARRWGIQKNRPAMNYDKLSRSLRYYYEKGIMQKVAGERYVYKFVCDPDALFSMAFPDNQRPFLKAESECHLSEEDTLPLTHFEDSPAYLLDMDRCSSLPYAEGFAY
Method in brief: as §1

SPIC = target: T2, SPIC (Homo sapiens, UniProt Q8N5J4 1-248)
T2 sequence: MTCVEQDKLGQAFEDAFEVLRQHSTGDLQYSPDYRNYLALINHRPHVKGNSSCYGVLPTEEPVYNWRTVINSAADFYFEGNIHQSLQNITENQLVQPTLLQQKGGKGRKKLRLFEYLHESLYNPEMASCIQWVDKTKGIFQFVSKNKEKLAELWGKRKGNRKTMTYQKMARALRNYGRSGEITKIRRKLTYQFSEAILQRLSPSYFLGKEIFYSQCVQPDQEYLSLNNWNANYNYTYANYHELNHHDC
Method in brief: as §1

ELF4 = ELF4 (Homo sapiens, UniProt Q99607 1-663)
Chain of ELF4 (Q99607 whole entry): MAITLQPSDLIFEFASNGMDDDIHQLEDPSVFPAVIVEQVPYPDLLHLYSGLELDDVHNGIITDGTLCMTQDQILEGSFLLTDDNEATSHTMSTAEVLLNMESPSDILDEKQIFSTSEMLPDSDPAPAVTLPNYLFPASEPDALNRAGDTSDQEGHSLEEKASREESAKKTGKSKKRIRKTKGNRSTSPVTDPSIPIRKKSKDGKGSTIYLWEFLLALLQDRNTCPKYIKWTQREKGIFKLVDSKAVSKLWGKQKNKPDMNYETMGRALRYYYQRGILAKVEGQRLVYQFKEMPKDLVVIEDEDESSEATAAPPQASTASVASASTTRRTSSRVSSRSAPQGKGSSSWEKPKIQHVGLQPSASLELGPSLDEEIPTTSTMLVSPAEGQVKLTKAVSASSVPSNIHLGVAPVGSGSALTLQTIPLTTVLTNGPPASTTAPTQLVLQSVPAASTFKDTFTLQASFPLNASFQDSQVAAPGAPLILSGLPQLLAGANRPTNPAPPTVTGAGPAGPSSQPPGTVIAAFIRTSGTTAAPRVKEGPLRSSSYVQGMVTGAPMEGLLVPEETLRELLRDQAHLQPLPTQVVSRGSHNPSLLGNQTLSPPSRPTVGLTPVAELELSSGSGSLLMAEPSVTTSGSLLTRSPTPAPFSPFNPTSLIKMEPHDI
Method in brief: as §1

ELK4 = target: T3, ELK4 (Homo sapiens, UniProt P28324-2 1-405)
T3 sequence: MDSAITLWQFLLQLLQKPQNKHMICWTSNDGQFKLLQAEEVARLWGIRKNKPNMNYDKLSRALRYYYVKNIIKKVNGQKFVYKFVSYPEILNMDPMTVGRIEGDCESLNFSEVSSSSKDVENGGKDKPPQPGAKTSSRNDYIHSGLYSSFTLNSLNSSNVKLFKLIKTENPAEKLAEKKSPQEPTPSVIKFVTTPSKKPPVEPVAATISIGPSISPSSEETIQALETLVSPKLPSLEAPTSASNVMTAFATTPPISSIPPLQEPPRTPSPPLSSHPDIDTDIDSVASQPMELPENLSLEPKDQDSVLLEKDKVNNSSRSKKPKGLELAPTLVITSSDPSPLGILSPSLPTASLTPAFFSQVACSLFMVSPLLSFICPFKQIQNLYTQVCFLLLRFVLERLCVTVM
Method in brief: as §1

ETV2 = target: T4, ETV2 (Homo sapiens, UniProt O00321 1-342)
T4 sequence: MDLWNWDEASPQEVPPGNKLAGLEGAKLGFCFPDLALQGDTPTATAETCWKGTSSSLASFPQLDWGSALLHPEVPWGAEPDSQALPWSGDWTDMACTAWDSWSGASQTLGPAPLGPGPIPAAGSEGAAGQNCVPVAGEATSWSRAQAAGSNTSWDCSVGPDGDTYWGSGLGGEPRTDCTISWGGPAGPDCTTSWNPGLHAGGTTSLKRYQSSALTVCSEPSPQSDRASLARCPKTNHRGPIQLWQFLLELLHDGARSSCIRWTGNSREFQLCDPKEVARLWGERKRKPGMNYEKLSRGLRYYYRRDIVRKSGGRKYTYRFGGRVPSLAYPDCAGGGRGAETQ
Method in brief: as §1

ELF3 = target: T5, ELF3 (Homo sapiens, UniProt P78545 1-371)
T5 sequence: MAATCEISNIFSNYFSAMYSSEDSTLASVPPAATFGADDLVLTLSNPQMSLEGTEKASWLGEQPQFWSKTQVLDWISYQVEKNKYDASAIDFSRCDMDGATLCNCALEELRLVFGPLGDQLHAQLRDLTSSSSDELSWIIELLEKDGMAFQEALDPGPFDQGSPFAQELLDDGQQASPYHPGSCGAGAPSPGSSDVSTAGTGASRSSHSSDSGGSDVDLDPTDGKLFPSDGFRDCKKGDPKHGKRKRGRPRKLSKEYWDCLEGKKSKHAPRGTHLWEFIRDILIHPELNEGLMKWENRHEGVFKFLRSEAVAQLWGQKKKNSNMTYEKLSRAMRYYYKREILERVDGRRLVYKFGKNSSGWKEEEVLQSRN
Method in brief: as §1

ETV1 = ETV1 (Homo sapiens, UniProt P50549 1-477)
Chain of ETV1 (P50549 whole entry): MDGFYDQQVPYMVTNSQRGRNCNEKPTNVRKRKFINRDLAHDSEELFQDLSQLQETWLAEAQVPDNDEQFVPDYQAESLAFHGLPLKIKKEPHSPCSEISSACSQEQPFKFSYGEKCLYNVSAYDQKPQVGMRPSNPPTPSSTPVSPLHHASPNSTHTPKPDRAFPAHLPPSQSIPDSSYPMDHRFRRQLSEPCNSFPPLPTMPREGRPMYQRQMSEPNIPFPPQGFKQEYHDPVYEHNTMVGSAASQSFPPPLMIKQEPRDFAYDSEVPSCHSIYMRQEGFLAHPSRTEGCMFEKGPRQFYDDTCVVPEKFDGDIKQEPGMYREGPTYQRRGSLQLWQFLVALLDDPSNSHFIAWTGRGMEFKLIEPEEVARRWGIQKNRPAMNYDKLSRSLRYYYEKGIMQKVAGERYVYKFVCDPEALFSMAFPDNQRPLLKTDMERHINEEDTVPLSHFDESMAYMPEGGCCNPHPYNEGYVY
Method in brief: as §1

ERF = target: T6, ERF (Homo sapiens, UniProt P50548 1-548)
T6 sequence: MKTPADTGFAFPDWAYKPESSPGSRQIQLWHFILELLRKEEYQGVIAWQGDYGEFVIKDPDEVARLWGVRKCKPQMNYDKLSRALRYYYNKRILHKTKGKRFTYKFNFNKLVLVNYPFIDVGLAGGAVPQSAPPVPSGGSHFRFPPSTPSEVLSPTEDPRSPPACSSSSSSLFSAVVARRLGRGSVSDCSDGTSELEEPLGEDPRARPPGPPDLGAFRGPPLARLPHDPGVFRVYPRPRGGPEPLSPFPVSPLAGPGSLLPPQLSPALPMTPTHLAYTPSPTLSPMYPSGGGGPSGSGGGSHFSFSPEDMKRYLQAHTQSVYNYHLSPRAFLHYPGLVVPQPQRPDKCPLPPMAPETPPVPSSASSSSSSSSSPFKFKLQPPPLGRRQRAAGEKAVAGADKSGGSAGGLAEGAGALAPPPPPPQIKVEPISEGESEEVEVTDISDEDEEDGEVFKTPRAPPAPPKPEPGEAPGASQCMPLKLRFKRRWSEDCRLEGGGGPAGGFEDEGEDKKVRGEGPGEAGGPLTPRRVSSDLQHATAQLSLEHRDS
Method in brief: as §1

ETV3L = target: T7, ETV3L (Homo sapiens, UniProt Q6ZN32 1-361)
T7 sequence: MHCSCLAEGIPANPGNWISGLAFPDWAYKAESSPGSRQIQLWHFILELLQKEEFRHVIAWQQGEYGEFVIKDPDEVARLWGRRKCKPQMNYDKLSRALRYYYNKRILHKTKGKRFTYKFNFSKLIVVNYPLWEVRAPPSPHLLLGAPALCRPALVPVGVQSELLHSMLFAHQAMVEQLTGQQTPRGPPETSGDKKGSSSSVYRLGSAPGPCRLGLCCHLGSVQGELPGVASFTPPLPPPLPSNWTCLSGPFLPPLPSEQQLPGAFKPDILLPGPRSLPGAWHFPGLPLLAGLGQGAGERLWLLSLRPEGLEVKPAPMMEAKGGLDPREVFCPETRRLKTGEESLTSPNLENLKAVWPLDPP
Method in brief: as §1

ETS2 = target: T8, ETS2 (Homo sapiens, UniProt P15036 1-469)
T8 sequence: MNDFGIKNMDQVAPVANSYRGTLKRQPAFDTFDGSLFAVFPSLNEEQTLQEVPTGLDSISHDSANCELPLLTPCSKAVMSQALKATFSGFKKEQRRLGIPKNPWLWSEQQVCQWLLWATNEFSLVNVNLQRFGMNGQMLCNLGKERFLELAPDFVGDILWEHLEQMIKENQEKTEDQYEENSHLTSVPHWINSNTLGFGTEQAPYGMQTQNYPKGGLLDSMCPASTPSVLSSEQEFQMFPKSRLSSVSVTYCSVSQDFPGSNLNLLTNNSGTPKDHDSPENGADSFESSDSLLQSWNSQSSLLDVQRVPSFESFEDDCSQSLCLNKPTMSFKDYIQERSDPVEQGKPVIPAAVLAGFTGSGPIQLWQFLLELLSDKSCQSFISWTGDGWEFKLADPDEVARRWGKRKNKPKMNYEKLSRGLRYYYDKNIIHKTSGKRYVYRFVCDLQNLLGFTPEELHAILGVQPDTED
Method in brief: as §1

SPDEF = target: T9, SPDEF (Homo sapiens, UniProt O95238 1-335)
T9 sequence: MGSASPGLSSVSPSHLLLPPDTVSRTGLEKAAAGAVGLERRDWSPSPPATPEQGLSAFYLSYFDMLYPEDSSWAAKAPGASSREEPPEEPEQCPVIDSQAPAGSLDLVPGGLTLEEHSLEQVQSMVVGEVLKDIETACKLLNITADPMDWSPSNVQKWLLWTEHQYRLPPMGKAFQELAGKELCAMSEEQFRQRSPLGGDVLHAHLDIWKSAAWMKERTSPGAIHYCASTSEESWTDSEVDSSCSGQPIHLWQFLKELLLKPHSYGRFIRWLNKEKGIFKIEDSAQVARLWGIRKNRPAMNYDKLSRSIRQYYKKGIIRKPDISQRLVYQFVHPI
Method in brief: as §1

ETV7 = target: T10, ETV7 (Homo sapiens, UniProt Q9Y603 1-341)
T10 sequence: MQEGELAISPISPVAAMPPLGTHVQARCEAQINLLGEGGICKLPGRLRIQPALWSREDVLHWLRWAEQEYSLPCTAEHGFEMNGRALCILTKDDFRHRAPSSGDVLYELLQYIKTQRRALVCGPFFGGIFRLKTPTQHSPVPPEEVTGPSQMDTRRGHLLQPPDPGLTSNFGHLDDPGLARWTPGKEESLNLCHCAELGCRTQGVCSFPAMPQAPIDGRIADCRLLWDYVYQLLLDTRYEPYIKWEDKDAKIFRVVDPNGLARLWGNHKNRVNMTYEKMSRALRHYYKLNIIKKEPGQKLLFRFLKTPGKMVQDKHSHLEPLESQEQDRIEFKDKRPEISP
Method in brief: as §1

ELF5 = target: T11, ELF5 (Homo sapiens, UniProt Q9UKW6-2 1-255)
T11 sequence: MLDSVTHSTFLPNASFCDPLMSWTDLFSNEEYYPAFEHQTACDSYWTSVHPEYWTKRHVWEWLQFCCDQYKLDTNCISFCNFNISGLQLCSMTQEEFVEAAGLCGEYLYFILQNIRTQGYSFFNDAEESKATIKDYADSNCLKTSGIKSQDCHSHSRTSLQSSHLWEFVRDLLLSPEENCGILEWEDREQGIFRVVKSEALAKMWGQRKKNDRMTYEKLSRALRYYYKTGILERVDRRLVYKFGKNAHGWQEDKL
Method in brief: as §1

ETV3 = target: T12, ETV3 (Homo sapiens, UniProt P41162-2 1-143)
T12 sequence: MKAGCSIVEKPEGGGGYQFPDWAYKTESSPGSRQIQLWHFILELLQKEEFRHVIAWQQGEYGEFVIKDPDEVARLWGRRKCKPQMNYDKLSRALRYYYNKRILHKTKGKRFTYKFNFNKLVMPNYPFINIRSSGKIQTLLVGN
Method in brief: as §1

ETV6 = ETV6 (Homo sapiens, UniProt P41212 1-452)
Chain of ETV6 (P41212 whole entry): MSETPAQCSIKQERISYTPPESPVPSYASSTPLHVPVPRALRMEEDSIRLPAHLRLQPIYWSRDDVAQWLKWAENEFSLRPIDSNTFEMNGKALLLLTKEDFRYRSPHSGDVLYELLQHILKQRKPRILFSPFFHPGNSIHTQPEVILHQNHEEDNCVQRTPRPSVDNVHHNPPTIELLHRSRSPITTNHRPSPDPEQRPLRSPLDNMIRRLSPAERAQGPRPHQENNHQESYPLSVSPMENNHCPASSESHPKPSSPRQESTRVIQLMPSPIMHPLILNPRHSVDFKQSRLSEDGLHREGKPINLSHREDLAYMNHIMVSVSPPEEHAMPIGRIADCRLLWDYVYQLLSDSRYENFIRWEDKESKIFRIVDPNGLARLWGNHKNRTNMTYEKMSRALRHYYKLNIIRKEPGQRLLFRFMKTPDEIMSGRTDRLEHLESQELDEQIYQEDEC
Method in brief: as §1

## CAACAC
FEV
  binding signal: 1.11 fold enrichment (6-mer frequency, TF over GST control)
ETV5
  binding signal: 1.07 fold enrichment (6-mer frequency, TF over GST control)
SPIC
  binding signal: 1.08 fold enrichment (6-mer frequency, TF over GST control)
ELF4
  binding signal: 1.14 fold enrichment (6-mer frequency, TF over GST control)
ELK4
  binding signal: 1.2 fold enrichment (6-mer frequency, TF over GST control)
ETV2
  binding signal: 1.08 fold enrichment (6-mer frequency, TF over GST control)
ELF3
  binding signal: 1.09 fold enrichment (6-mer frequency, TF over GST control)
ETV1
  binding signal: 1.11 fold enrichment (6-mer frequency, TF over GST control)
ERF
  binding signal: 1.16 fold enrichment (6-mer frequency, TF over GST control)
ETV3L
  binding signal: 1.13 fold enrichment (6-mer frequency, TF over GST control)
ETS2
  binding signal: 1.13 fold enrichment (6-mer frequency, TF over GST control)
SPDEF
  binding signal: 1.13 fold enrichment (6-mer frequency, TF over GST control)
ETV7
  binding signal: 1.13 fold enrichment (6-mer frequency, TF over GST control)
ELF5
  binding signal: 1.1 fold enrichment (6-mer frequency, TF over GST control)
ETV3
  binding signal: 1.15 fold enrichment (6-mer frequency, TF over GST control)
ETV6
  binding signal: 1.11 fold enrichment (6-mer frequency, TF over GST control)

## CGACGC
ETV5
  binding signal: 1.07 fold enrichment (6-mer frequency, TF over GST control)
SPIC
  binding signal: 1.09 fold enrichment (6-mer frequency, TF over GST control)
ELF4
  binding signal: 1.09 fold enrichment (6-mer frequency, TF over GST control)
ELK4
  binding signal: 1.07 fold enrichment (6-mer frequency, TF over GST control)
ETV2
  binding signal: 1.16 fold enrichment (6-mer frequency, TF over GST control)
ELF3
  binding signal: 1.28 fold enrichment (6-mer frequency, TF over GST control)
ETV1
  binding signal: 1.01 fold enrichment (6-mer frequency, TF over GST control)
ERF
  binding signal: 1.17 fold enrichment (6-mer frequency, TF over GST control)
ETV3L
  binding signal: 1.08 fold enrichment (6-mer frequency, TF over GST control)
ETS2
  binding signal: 1.16 fold enrichment (6-mer frequency, TF over GST control)
SPDEF
  binding signal: 1.04 fold enrichment (6-mer frequency, TF over GST control)
ETV7
  binding signal: 1.05 fold enrichment (6-mer frequency, TF over GST control)
ELF5
  binding signal: 1.05 fold enrichment (6-mer frequency, TF over GST control)
ETV3
  binding signal: 1 fold enrichment (6-mer frequency, TF over GST control)
ETV6
  binding signal: 1.09 fold enrichment (6-mer frequency, TF over GST control)
